According to PubChem BioAssay (NCATS):
Inconclusive results are not listed. A number with no mark means an inactive call. Calls of active or inactive are those of the source. The call rests on the fitted dose curve; in most records, active means well fitted curve in the direction sought with a large enough effect; inconclusive means small, poorly fitted or top-dose-only effect, or another doubt; inactive means no such curve, though single readings can be large or run the other way.

What follows are compounds tested against Calcium and integrin-binding protein 1 (Homo sapiens) (UniProt Q99828) (assay: Validation qHTS for Identification of Calcium Integrin Binding protein 1 (CIB1) Competitor (AID 1508618)). Settings: CIB1-GST / FITC-alphaIIb peptide fluorescence polarization; series mostly up to 114 µM; activity change, negative = inhibition: at the top concentration.
Source text: Assay Provider: Ulhas P. Naik, PhD
Sidney Kimmel Medical College
Thomas Jefferson University, Philadelphia, PA
Primary function of platelets is to maintain hemostasis. At the site of vascular injury, platelets adhere to adhesive proteins such as collagen and von Willebrand factor. Adherent platelets are activated and generate soluble platelet agonists such as thrombin, ADP and thromboxane A2. Following exposure of circulating platelets to these agonists, results in platelet shape change, granule secretion and activation of platelet integrin alphaIIb-beta3. Ligand binding to activated integrin alphaIIb-beta3 triggers outside-in signaling, leading to platelet aggregation, stabilization of platelet plug, and clot retraction. Upon atherosclerotic plaque rupture also causes platelet plug formation, which underlies a number of cardiovascular diseases such as myocardial infraction and stroke. A number of anti-platelet drugs such as aspirin, clopidogrel, prasugrel, vorapaxar, and eptifibatide are currently available to prevent the thrombotic complications. However, these anti-platelet agents have several limitations including inherent variability in individual responses, developing resistance, and serious bleeding side effects. For these reasons they are not suitable for long-term protection. Based on the experiences with current anti-platelet drugs, it appears that the most useful therapeutic approach is to intersect the secondary responses such as integrin outside-in signaling or recruitment of platelets by TxA2 and secreted ADP. Compounds, which can largely preserve the primary hemostatic function of platelets but inhibit secondary response will be most desired therapeutic agents for treatment of cardiovascular disease.
CIB1 is a calcium integrin binding protein, which specifically interact with the alphaIIb subunit of integrin alphaIIb-beta3. Binding of CIB1 to alphaIIb regulates the outside-in signaling in platelets, which is needed for thrombus stabilization and thrombus growth. […] Therefore, we propose that discovery of a small molecule that can prevent the association of CIB1 and alphaIIb-beta3 will be a potential anti-platelet agent that can block the thrombus formation without undue effect on hemostasis.
To develop fluorescence polarization (FP) assay using fluorescently labeled alphaIIb peptide and CIB1 protein. Using FP assay characterize the binding affinity, competitive inhibition, and acceptable Z factor (0.5 to1) in order to perform the HTS to identify small molecule compound that can prevent CIB1 binding to platelet integrin alphaIIbbeta3. This assay is screened against the NCATS LOPAC library to validate the amenability of the assay to qHTS.
[1] Naik MU, Nigam A, Manrai P, et al. CIB1 deficiency results in impaired thrombosis: the potential role of CIB1 in outside-in signaling through integrin alpha IIb beta 3. J Thromb Haemost. 2009;7(11):1906-1914. doi:10.1111/j.1538-7836.2009.03581.
SEQUENCE No. (1, 2, 3, etc.); […] (e.g., Cells, Incubation, Reagent, etc.); VALUE and DESCRIPTION.
1; Reagent; 3 uL; Protein or buffer (4/3x)
2; Compound; 46 nL; Control inhibitor / compound library
3; Time; 15 min; Room temperature incubation
4; Reagent; 1 uL; Fluorescent labeled peptide (4x)
5; Time; 1000 rpm; Centrifuge
6; Time; 15 min; Room temperature incubation
7; Detection; Ex 480/ Em 540; ViewLux Fluorescence Read
NOTES (numbers refer to sequence above)
1; Protein Mixture: C1B1-GST (final concentrations of 1 uM). Buffer composition: 5 mM HEPES pH 7.4, 125 mM NaCl, 5 mM CaCl2, 0.01% Tween20.
2; Control Inhibitor: unlabeled peptide (final concentration range 17.4 nM to 572 uM). Compound Library final concentration range 18.3 nM to 114 uM.
3; Room temperature incubation.
4; Fluorescent Labeled Peptide: FITC-aIIb (final concentration of 100 nM). Sequence of alphaIIb peptide: Acetyl-[…]-FITC (purity is 95.83%).
6; Room temperature incubation.
[…]
On the % scale 0 is the no-effect control and ±100 the full control effect.

Calcium and integrin-binding protein 1 (Homo sapiens), sequence (Q99828 whole entry, looked up): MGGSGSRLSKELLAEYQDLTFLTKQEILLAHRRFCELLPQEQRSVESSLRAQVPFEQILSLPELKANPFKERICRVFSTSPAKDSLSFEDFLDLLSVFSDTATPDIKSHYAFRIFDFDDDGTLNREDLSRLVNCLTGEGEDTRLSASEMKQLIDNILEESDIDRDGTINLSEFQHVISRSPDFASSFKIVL

Row | Compound | activity change, negative = inhibition | outcome
1 | O=C1NC(=O)C(c2ccccc2)(c2ccccc2)N1 | 10.1% | –
2 | O=C(NCCN1CCOCC1)c1ccc(Cl)cc1 | 5.43% | –
3 | CCN(CC)C(=O)c1ccc(O)c(OC)c1 | 11.1% | –
4 | Clc1ccc(Cn2c(CN3CCCC3)nc3ccccc32)cc1 | 5.8% | –
5 | CN(C)CCC(c1ccccc1)c1ccccn1 (stereo not given) | -3.89% | –
6 | CC(=O)O[C@]1(C(C)=O)CC[C@H]2[C@@H]3C=C(Cl)C4=CC(=O)[C@@H]5C[C@@H]5[C@]4(C)[C@H]3CC[C@@]21C | 1.91% | –
7 | C[N+](C)(C)CCCCCC[N+](C)(C)C | – | inactive
8 | CCN1CCC[C@H]1CNC(=O)c1cc(S(N)(=O)=O)ccc1OC | 10.5% | –
9 | COc1cccc(-c2cc(=O)c3ccccc3o2)c1N | 8.79% | –
10 | CCN(CC)CCNC(=O)c1ccc(N)cc1 | 5.78% | –
11 | CC(=O)N[C@@H](CS)C(=O)O | 5.49% | –
12 | COc1ccccc1N1CCN(CCCNc2cc(=O)n(C)c(=O)n2C)CC1 | 16.9% | –
13 | CC1(C)CCC2=C(O1)c1ccccc1C(=O)C2=O | 1.29% | –
14 | NCCS | 11.4% | –
15 | CC(C)(C)c1ccc(C(O)CCCN2CCC(C(O)(c3ccccc3)c3ccccc3)CC2)cc1 (stereo not given) | 4.66% | –
16 | O=c1cc(-c2ccc(O)cc2)oc2cc(O)cc(O)c12 | 2.43% | –
17 | Clc1ccc(C(c2ccc(Cl)cc2)n2cc[n+](CC(OCc3ccc(Cl)cc3Cl)c3ccc(Cl)cc3Cl)c2)cc1 (stereo not given) | 77.6% | –
18 | NC(N)=Nc1nc(CSCC/C(N)=N/S(N)(=O)=O)cs1 | 2.6% | –
19 | CC(C)NCC(O)COc1cccc2[nH]ccc12 (stereo not given) | 3.85% | –
20 | COc1ccc(Cc2nccc3cc(OC)c(OC)cc23)cc1OC | 7.18% | –
21 | CCN(CC)CCOC(=O)c1ccc(N)cc1 | -1.82% | –
22 | O=C1NCC2(CCN(CCc3ccccc3)CC2)O1 | 9.25% | –
23 | CCCNC(=O)NS(=O)(=O)c1ccc(Cl)cc1 | 15% | –
24 | CC1=C(/C=C/C(C)=C/C=C/C(C)=C/C(=O)Nc2ccc(O)cc2)C(C)(C)CCC1 | 9.6% | –
25 | CC(=O)c1ccc(S(=O)(=O)NC(=O)NC2CCCCC2)cc1 | 1.36% | –
